Consider five molecules from PubChem BioAssay.

Each structure is given as a SMILES string. Calls of active or inactive are those of the source. Unless noted, the rule behind the calls is not given here.

Test [1] can be described thus: compound effects on lung adenocarcinoma cell viability – A549, calcein-AM fluorescence, 48 h, basal, profiling panel (AID 1162). Note: test concentration not given here. The note with it: higher = more signal.
The nature of test [2]: compound effects on differentiated 3T3-L1 adipocyte viability – cell-based, 3T3-L1 adipocytes, calcein-AM fluorescence, 48 h, basal, profiling panel (AID 1163). Note: test concentration not given here. The note with it: 3T3-L1 adipocytes viability, higher = more signal.
Test [3] in a line: compound effects on hepatocellular carcinoma cell viability – HepG2, calcein-AM fluorescence, 48 h, basal, profiling panel (AID 1164). Note: test concentration not given here. Particulars: higher = more signal.
Test [4] can be described thus: compound effects on multiple myeloma cell viability – MM1S, calcein-AM fluorescence, 48 h, basal, profiling panel (AID 1165).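 Note: viability of MM1S multiple myeloma cells under basal unstimulated conditions; test concentration not given here.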 Particulars: higher = more signal.
A short description of test [5]: calcein-AM signal in unstimulated myeloma cells – cell-based, calcein-AM fluorescence, 48 h, PK04 Diversity Set, profiling panel (AID 1166).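 Note: cells grown under basal conditions without added stimulus; test concentration not given here.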 Particulars: RPMI8226 myeloma viability, higher = more signal.
The nature of test [6]: JC-1 mitochondrial signal, unstimulated HepG2 cells – cell-based, JC-1 fluorescence, 24 h, 100 nL compound, profiling panel (AID 1167). Note: test concentration not given here. The note with it: HepG2 mitochondrial potential, higher = more signal.
Test [7] can be described thus: JC-1 mitochondrial signal, unstimulated adipocytes – cell-based, JC-1 fluorescence, 3T3-L1 adipocytes, 24 h, 100 nL compound, profiling panel (AID 1168). Note: test concentration not given here. Particulars: JC-1 mitochondrial fluorescence, higher = more signal, called active from +8 up or from −8 down.
Test [8] can be described thus: JC-1 mitochondrial signal, unstimulated myeloma cells – cell-based, JC-1 fluorescence, RPMI8226, 24 h, 100 nL compound, profiling panel (AID 1169). Note: test concentration not given here. Particulars: JC-1 mitochondrial potential fluorescence, higher = more signal.
Test [9] in a line: JC-1 mitochondrial signal, unstimulated MM1S myeloma – cell-based, JC-1 fluorescence, 24 h, 100 nL compound, profiling panel (AID 1170). Note: test concentration not given here. Particulars: MM1S mitochondrial potential, higher = more signal.
A short description of test [10]: resazurin metabolic signal in A549 cells – cell-based, resazurin fluorescence, 24 h, PK04 Diversity Set, profiling panel (AID 1171). Note: test concentration not given here. Particulars: A549 viability, higher = more signal, called active from +8 up or from −8 down.
A short description of test [11]: resazurin metabolic signal in HepG2 cells – cell-based, resazurin fluorescence, 24 h, PK04 Diversity Set, profiling panel (AID 1172). Note: test concentration not given here. The note with it: HepG2 viability, higher = more signal.
A short description of test [12]: budding yeast growth changes without added modifier – OD600, strain BY4716, 24 h, basal condition, primary screen (AID 1173). Particulars: S. cerevisiae BY4716 growth, OD600, 24 h; higher = more signal, called active from +8 up or from −8 down.
A short description of test [13]: viability profiling in MM1S myeloma cells – cell-based, resazurin fluorescence, basal, 24 h, PK04 Diversity Set, profiling panel (AID 1174). Note: test concentration not given here. The note with it: higher = more signal, called active from +8 up or from −8 down.
For test [14], the target named is Dihydroorotate dehydrogenase (quinone), mitochondrial (Plasmodium falciparum (isolate 3D7)) (UniProt Q08210). Nature of the test: inhibition of P. falciparum DHODH – biochemical, C-terminal His tag, absorbance 600 nm, primary screen (AID 1175).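 Note: recombinant parasite enzyme with a five histidine tag at its C terminus; test concentration not given here.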 Particulars: PfDHODH enzyme, DCIP absorbance 600 nm; higher = more signal, called active from +8 up or from −8 down.
Dihydroorotate dehydrogenase (quinone), mitochondrial (Plasmodium falciparum (isolate 3D7)), sequence (Q08210 whole entry, looked up): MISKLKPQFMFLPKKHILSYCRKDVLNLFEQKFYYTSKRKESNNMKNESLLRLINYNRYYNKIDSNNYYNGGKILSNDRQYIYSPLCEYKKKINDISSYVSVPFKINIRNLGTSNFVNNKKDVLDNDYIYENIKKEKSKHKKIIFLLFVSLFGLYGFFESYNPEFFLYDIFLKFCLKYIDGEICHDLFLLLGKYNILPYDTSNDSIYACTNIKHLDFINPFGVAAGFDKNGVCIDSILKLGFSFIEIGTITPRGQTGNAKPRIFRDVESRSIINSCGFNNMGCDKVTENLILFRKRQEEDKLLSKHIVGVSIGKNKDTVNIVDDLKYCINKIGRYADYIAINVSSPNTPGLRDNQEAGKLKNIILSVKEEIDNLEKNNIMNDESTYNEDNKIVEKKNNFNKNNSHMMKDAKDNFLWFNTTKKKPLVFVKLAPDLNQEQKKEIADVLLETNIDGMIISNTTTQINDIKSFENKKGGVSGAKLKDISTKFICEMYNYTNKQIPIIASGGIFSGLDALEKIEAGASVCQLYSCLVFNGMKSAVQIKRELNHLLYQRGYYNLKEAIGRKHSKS
Test [15] is described as follows: inhibition of PAO1 biofilm formation – strain PAO1, LB-PBS medium, absorbance 600 nm, primary screen (AID 1176). Note: test concentration not given here. The note with it: P. aeruginosa PAO1 growth/biofilm, A600, 12 h; higher = more signal.
Test [16] is described as follows: growth modulation of vineyard yeast isolate – strain RM11-1a, OD600, basal, 24 h, primary screen (AID 1177).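 Note: cultures grown under basal conditions with no added stressor; test concentration not given here.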 Particulars: S. cerevisiae RM11-1a growth, OD600, 24 h; higher = more signal, called active from +8 up or from −8 down.
The nature of test [17]: growth of efflux-deficient E. coli DRC39 – strain DRC39, OD650, 24 h, E. coli filamentation inducers, primary screen (AID 1178).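 Note: growth measured as culture turbidity by optical density at 650 nm; test concentration not given here.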 The note with it: E. coli DRC39 acrAB, higher = more signal, called active from +8 up or from −8 down.
Test [18] is described as follows: growth of efflux-deficient E. coli DRC39 – strain DRC39, OD650, 48 h, E. coli filamentation inducers, primary screen (AID 1179).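 Note: screen aims at cell division blockers that make cells filament.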 The note with it: E. coli DRC39 delta-acrAB growth, higher = more signal, called active from +8 up or from −8 down.
A short description of test [19]: viability profiling in RPMI8226 myeloma cells – cell-based, resazurin fluorescence, basal, 24 h, PK04 Diversity Set, profiling panel (AID 1180).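 Note: RPMI8826 multiple myeloma cell line at 5000 cells per well; test concentration not given here.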 The note with it: higher = more signal.
Test [20] deals with E3 ubiquitin-protein ligase XIAP (Homo sapiens) (UniProt P98170). Briefly: small molecules binding XIAP protein – biophysical, small-molecule microarray, fluorescence 635 nm, primary screen (AID 1181).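 Note: score merges 667 nm emission and signal to noise over triplicate slides.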 The note with it: higher = more signal.
E3 ubiquitin-protein ligase XIAP (Homo sapiens), sequence (P98170 whole entry, looked up): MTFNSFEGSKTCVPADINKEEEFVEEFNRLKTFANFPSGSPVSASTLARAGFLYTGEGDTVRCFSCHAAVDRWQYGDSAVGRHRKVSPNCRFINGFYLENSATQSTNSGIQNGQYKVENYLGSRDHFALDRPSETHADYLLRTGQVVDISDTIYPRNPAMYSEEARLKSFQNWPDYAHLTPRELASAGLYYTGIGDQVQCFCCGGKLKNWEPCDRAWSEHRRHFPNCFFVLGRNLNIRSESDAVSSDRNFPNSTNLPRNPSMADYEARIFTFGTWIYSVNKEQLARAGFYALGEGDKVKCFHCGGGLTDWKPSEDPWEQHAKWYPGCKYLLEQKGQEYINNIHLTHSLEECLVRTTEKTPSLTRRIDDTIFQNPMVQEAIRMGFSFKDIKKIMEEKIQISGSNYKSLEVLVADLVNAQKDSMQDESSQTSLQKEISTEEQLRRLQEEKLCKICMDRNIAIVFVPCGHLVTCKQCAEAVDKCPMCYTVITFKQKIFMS

Regarding `COC(=O)C1=CC(CCCO)=CC(C2CC2)N(C)C=C1C(=O)OC` (stereo not given), the z-score in test [1] was 2.6; in [2], 0.435; in test [3], 1.45; in [4] it was 0.828; in test [5] it was 2.02; in test [6], 0.63. The z-score in [7] is -0.757 (inactive); in test [8] it was -0.225; in test [9], -1.27; in [10] it was -0.951 (inactive); in test [11], 0.421; in [12] it was -0.589 (inactive). The z-score in test [13] is -0.463 (inactive); in test [15], 0.82 (inactive); in [16], -1.09 (inactive); in [17], 1.04 (inactive); in test [18], 1.58 (inactive); in [19], -0.0242. In addition, the composite z-score in test [14] was -1.43 (inactive); in [20] it was 0.0054.
For `COc1ccc([Si](C)(C)[C@@H]2[C@@H](CCO)O[C@]3(C(=O)N(Cc4ccc(N5CCCCC5=O)cc4)c4ccccc43)[C@H]2C)cc1`, the z-score in test [1] was 0.108; in test [2], -0.686; in test [3], -0.347; in test [4] it was -2.8; in test [5], -3.05; in test [6] it was 0.714. Moreover, the z-score in test [7] is 1.25 (inactive); in test [8] it was 0.88; in test [9], 0.572; in [10] it was -1.78 (inactive); in [11], -0.723; in test [12], -0.173 (inactive). The z-score in [13] was -0.75 (inactive); in test [15], 1.45 (inactive); in test [16] it was 2.69 (inactive); in test [17] it was 1.99 (inactive); in test [18] it was 1.14 (inactive); in test [19] it was -2.24. For the same molecule, the composite z-score in [14] is -3.05 (inactive); in [20], -0.184.
In the case of `NCCCCCCNC(=O)[C@@H]1C[C@@H]2C(=O)N[C@@H](CCCCN)C(=O)N2[C@@H]1c1cccc(OCCO)c1`, the z-score in test [1] is 0.892; in [2], -0.452; in [3], 0.514; in test [4], 0.835; in test [5], 0.986; in test [6], 0.0199. The z-score in [7] was 0.759 (inactive); in [8], -0.639; in test [9], -0.451; in [10], 0.551 (inactive); in test [11] it was 1.1; in [12] it was 0.0813 (inactive). Besides, the z-score in test [13] is 0.193 (inactive); in test [15] it was -0.931 (inactive); in test [16], 0.58 (inactive); in test [17], 0.398 (inactive); in [18] it was 0.756 (inactive); in test [19], 0.685. Further, the composite z-score in test [14] is 0.169 (inactive); in test [20], 2.72.
As for `O=C1O[C@H](c2ccccc2)[C@H](c2ccccc2)N2[C@H]1[C@@H](C(=O)NC[C@H](O)c1ccccc1)[C@]1(C(=O)Nc3ccc(C#CCCO)cc31)[C@H]2c1ccc(OCCO)cc1`, the z-score in test [1] was 1.12; in test [2], 1.25; in test [3] it was 1.49; in test [4], -0.156; in test [5], 0.868; in test [6] it was -0.274. In addition, the z-score is -0.0786 (inactive) in test [7]; -0.165 in [8]; -0.389 in test [9]; -0.0659 (inactive) in [10]; -0.468 in test [11]; 1.62 (inactive) in [12]. Moreover, the z-score in [13] was -0.0793 (inactive); in test [15] it was 2.31 (inactive); in [16], 3.46 (inactive); in test [17], 0.541 (inactive); in [18], 0.721 (inactive); in test [19] it was -0.821. Also, the composite z-score is -1.33 (inactive) in test [14] and 0.283 in test [20].
`COCCOC(=O)N1C(=O)[C@@]2(c3cc(C#CC4(O)CCCCCC4)ccc31)[C@H](c1ccc(O)cc1)N1[C@H](c3ccccc3)[C@H](c3ccccc3)OC(=O)[C@H]1[C@@H]2C(=O)NC[C@H](O)c1ccccc1`: the z-score in test [1] is 0.121; in test [2], 0.266; in test [3], -0.31; in [4], -1.49; in [5] it was -3.49; in test [6] it was -2.3. The z-score is -1.27 (inactive) in test [7]; -1.15 in test [8]; -0.715 in test [9]; 0.0025 (inactive) in test [10]; 0.267 in test [11]; 0.31 (inactive) in test [12]. The z-score was -1.45 (inactive) in test [13]; 1.29 (inactive) in test [15]; 0.657 (inactive) in test [16]; 0.157 (inactive) in [17]; -0.105 (inactive) in test [18]; -1.62 in test [19]. Besides, the results for the composite z-score in test [14] and in test [20] were 0.658 (inactive) and 0.367, respectively.
